In PubChem BioAssay AID652154 (Broad Institute, 2013) one finds inhibition data, which are given here for 66 compounds.

The campaign covered roughly 360,000 compounds. About 4,200 (1.2%) were called active.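 The calls were made as follows: active = mean replicate inhibition at least 60% with every replicate also reaching 60%; inconclusive = only one of the two criteria is met; inactive = mean below 60% and not all replicates reaching 60%.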 Shown is part of a subset that was picked to be rich in actives.

This test in a line: inhibitors of PAX8-driven TPO luciferase reporter, primary screen, RMG-I cells, single concentration (AID 652154).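 Also: luciferase light reporting Pax8 driven TPO promoter activity; plate controls were median of neutral control wells for no effect and mitoxantrone controls for full effect.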 The note with it: SteadyGlo, 24 h, at 12.6 µM, hits give high values. (A reporter such as luciferase makes a cellular process visible.)
Usually inhibition stands for the change of the read-out against control, counted positive when it falls. Take `COc1ccc(NC(=O)Nc2ccc3c(c2)C(=O)N([C@H](C)CO)C[C@H](C)[C@@H](CN(C)C(=O)NC2CCCCC2)OCCCC[C@@H](C)O3)cc1`: the inhibition was 19.9% (inactive).

For the compound `C[C@@H]1CCCCO[C@H](CN(C)C(=O)NC2CCCCC2)[C@H](C)CN([C@H](C)CO)C(=O)c2cc(NC(=O)Nc3ccc(F)cc3)ccc2O1`, the inhibition was 70.7% (active).

As for `OC[C@@H]1CN(Cc2ccc(F)cc2)C[C@H](n2cnc3c(NC4CCCC4)ncnc32)O1`, the inhibition is 3.85% (inactive).

For the compound `C[C@@H]1CN([C@H](C)CO)C(=O)c2cccc(NC(=O)c3nc4ccccc4s3)c2O[C@@H]1CN(C)C`, the inhibition was -13.2% (inactive).

Turning to `C[C@@H]1CN([C@H](C)CO)C(=O)c2cc(NC(=O)Nc3ccc(F)cc3)ccc2O[C@@H](C)CCCCO[C@@H]1CN(C)CC1CCCCC1`, the inhibition was 17% (inactive).

Take `COc1ccccc1/C=C1\SC(=O)N(CCC(=O)N(C)C2CCS(=O)(=O)C2)C1=O` (stereo unspecified): the inhibition was -11.6% (inactive).

In the case of `C[C@@H]1CN([C@@H](C)CO)C(=O)Cc2cc(NC(=O)Nc3ccc(F)cc3)ccc2O[C@@H]1CN(C)C`, the inhibition is -0.58% (inactive).

For `COc1ccc(S(=O)(=O)N(C)C[C@@H]2OCCCC[C@@H](C)Oc3ccc(NS(=O)(=O)c4ccccc4)cc3C(=O)N([C@@H](C)CO)C[C@H]2C)cc1`, the inhibition was 19.7% (inactive).

In the case of `O=C(COC(=O)/C=C/c1cccc(Cl)c1)NCc1cccs1`, the inhibition was 6.69% (inactive).

On to `COc1ccc(NC(=O)Nc2ccc3c(c2)C(=O)N([C@H](C)CO)C[C@H](C)[C@H](CN(C)S(=O)(=O)c2ccc(Cl)cc2)OCCCC[C@H](C)O3)cc1`, for which the inhibition is 26.6% (inactive).

Take `CS(=O)(=O)N(Cc1ccc(Cl)cc1)c1ccc(C(=O)NCCSCc2ccco2)cc1`: the inhibition is 61.6% (active).

As to `CN1c2ccc(Br)cc2[C@H]2[C@H](CCN2S(=O)(=O)c2ccccc2)[C@@H]1CO`, the inhibition is 0.611% (inactive).

For the compound `O=C(CCCO)N/N=C/c1cc(Br)ccc1O`, the inhibition is 65% (active).

With `C[C@H](O)C#Cc1ccc2c(c1)O[C@@H](CN(C)Cc1cncnc1)[C@H](C)CN([C@H](C)CO)S2(=O)=O`, the inhibition is 8.97% (inactive).

As for `Cc1noc(C)c1NC(=O)Nc1ccc2c(c1)C(=O)N([C@@H](C)CO)C[C@@H](C)[C@@H](CN(C)CC1CCCCC1)O2`, the inhibition was -11.2% (inactive).

Regarding `CCOC(=O)Nc1ccc2c(c1)N(C(=O)CN1CCN3CCCC3C1)c1ccccc1CC2` (stereo unspecified), the inhibition is -14.6% (inactive).

Regarding `COc1ccccc1CNC(=O)C[C@H]1CC[C@@H](NC(=O)CN(C)C)[C@@H](CO)O1`, the inhibition was -11.2% (inactive).

Take `C[C@@H]1CCCCO[C@@H](CN(C)Cc2ccccc2)[C@H](C)CN([C@H](C)CO)C(=O)c2cc(NC(=O)Nc3cccc4ccccc34)ccc2O1`: the inhibition is 73.4% (active).

As to `CCC(=O)N(C)C[C@@H]1Oc2ncc(C#C[C@H](C)O)cc2C(=O)N([C@@H](C)CO)C[C@@H]1C`, the inhibition is -26.1% (inactive).

Consider `Nc1nc2c(ncn2[C@@H]2O[C@H](C(=O)N[C@H](Cc3ccccc3)C(=O)NCC3CCCCC3)[C@@H](O)[C@H]2O)c(=O)[nH]1`, for which the inhibition was -4.88% (inactive).

For the compound `CC1Cc2ccccc2N1C(=O)CSc1nnc(-c2ccc(S(=O)(=O)N3CCCC3)cc2)n1C` (stereo unspecified), the inhibition was 20.8% (inactive).

On to `CC[C@]1(O)CC2CN(CCc3c([nH]c4ccccc34)[C@@](C(=O)OC)(c3cc4c(cc3OC)N(C=O)[C@H]3[C@@](O)(C(=O)OC)[C@H](OC(C)=O)[C@]5(CC)C=CCN6CC[C@]43[C@@H]65)C2)C1` (stereo partly specified), for which the inhibition was 82% (active).

Turning to `CN1CCCCC(NC(=O)C(C)(C)C)C1=O` (stereo unspecified), the inhibition is 8.76% (inactive).

Take `O=C(NC(Cc1c[nH]c2ccccc12)C(=O)N/N=C/c1ccc(Br)cc1)c1cccs1` (stereo unspecified): the inhibition is -2.62% (inactive).

For the compound `Cc1ccc(NC(=O)Cn2nnc(C(=O)NCc3ccco3)c2N)c(C)c1`, the inhibition is 8.75% (inactive).

On to `O=C(Cc1ccccc1)N1C[C@@H]2[C@H](c3ccccc31)[C@@H](CO)N2C(=O)C1CC1`, for which the inhibition was 6.8% (inactive).

For the compound `COc1cccc(C#Cc2ccc([C@@H]3[C@H](C#N)N[C@H]3CO)cc2)c1`, the inhibition is -230% (inactive).

Take `O=C(Cc1c[nH]c2ccccc12)N/N=C/c1cccc(F)c1`: the inhibition is 73.6% (active).

On to `O=C(Nc1cc(F)ccc1F)N[C@H]1CC[C@@H](CCn2cc(C3CCCC3)nn2)O[C@@H]1CO`, for which the inhibition was 5.81% (inactive).

Regarding `C[C@@H]1CN([C@@H](C)CO)S(=O)(=O)c2ccc(C#CCN(C)C)cc2O[C@@H]1CN(C)S(=O)(=O)c1cccc(F)c1`, the inhibition is -15.8% (inactive).

In the case of `O=C(COc1ccc(-n2cnnn2)cc1)Nc1ccccc1Cl`, the inhibition is -3.21% (inactive).

Take `CN(C)C(=O)[C@H]1[C@H](CO)[C@H]2Cn3c(ccc(-c4ccc(F)cc4)c3=O)[C@H]2N1C(=O)c1ccccn1`: the inhibition was -7.59% (inactive).

Consider `Cc1ccc(-c2nc3ccc(Cl)cn3c2Cc2ccccc2)cc1`, for which the inhibition was -103% (inactive).

For `C[C@H](CO)N1C[C@H](C)[C@@H](CN(C)C)Oc2ccc(N(C)C)cc2C1=O`, the inhibition is -23.1% (inactive).

As to `CO[C@H]1CN(C)C(=O)c2ccc(NC(=O)C3CCC3)cc2OC[C@@H](C)NC[C@H]1C`, the inhibition was 9.77% (inactive).

In the case of `O=C(C[C@@H]1C[C@@H]2c3cc(NC(=O)C4CCOCC4)ccc3O[C@@H]2[C@@H](CO)O1)NC1CCCCC1`, the inhibition is 8.24% (inactive).

Regarding `Cn1c(=O)[nH]c(=O)c2c1nc(N1CCN(C(c3ccccc3)c3ccccc3)CC1)n2CCO`, the inhibition is 84.2% (active).

With `C[C@H](CO)N1C[C@H](C)[C@@H](CN(C)Cc2ccc(C(F)(F)F)cc2)OCc2ccccc2-c2c(n(C)c3ccccc23)C1=O`, the inhibition was 24% (inactive).

Take `COc1cc(OC)cc(C(=O)N[C@H](C(=O)Nc2nc3ccccc3[nH]2)C(C)C)c1`: the inhibition was 81.6% (active).

For the compound `COc1ccc(S(=O)(=O)N(C)C[C@H]2OCCCC[C@@H](C)Oc3ccc(NC(=O)NC(C)C)cc3C(=O)N([C@H](C)CO)C[C@H]2C)cc1`, the inhibition is 17% (inactive).

Consider `C[C@@H]1CN([C@H](C)CO)C(=O)c2cccc(NC(=O)c3nc4ccccc4s3)c2O[C@H]1CN(C)Cc1ccccc1`, for which the inhibition is -1.34% (inactive).

Take `Cn1cnc(S(=O)(=O)N2C[C@H](O)COC[C@@H]3O[C@H](CC(=O)NC4CCCC4)CC[C@H]32)c1`: the inhibition is -34% (inactive).

For `Cc1ccc(C(=O)Oc2ccc(C(=S)N3CCOCC3)cc2)cc1`, the inhibition is -7.47% (inactive).

For the compound `C[C@H](CO)N1C[C@H](C)[C@@H](CN(C)S(=O)(=O)c2cccc(F)c2)Oc2cc(C#CCN(C)C)ccc2S1(=O)=O`, the inhibition was 14.6% (inactive).

`CC(=O)c1ccc(S(=O)(=O)N2CCC3(CC2)OCCO3)cc1`: the inhibition was -17.6% (inactive).

With `CC(=O)c1ccc(S(=O)(=O)N2CCC(Oc3ccc(-n4cnnn4)cc3)CC2)cc1`, the inhibition was -37.6% (inactive).

With `CC(=O)c1ccc(S(=O)(=O)N2CCN(C(=O)/C=C/c3ccc4ccccc4n3)CC2)cc1`, the inhibition is 79.4% (active).

`COc1ccc(S(=O)(=O)Nc2ccc3c(c2)C(=O)N([C@H](C)CO)C[C@H](C)[C@H](CN(C)S(=O)(=O)c2ccc(Cl)cc2)O3)cc1`: the inhibition was -6.19% (inactive).

Regarding `CC(C)C#Cc1ccc2c(c1)O[C@@H](CN(C)Cc1ccncc1)[C@@H](C)CN([C@@H](C)CO)S2(=O)=O`, the inhibition was -12.5% (inactive).

On to `COc1ccc(-c2ccc([C@@H]3[C@@H](CO)N4C(=O)CN(Cc5ccccc5)C[C@@H]34)cc2)cc1`, for which the inhibition was -17% (inactive).

In the case of `COc1ccc([Si](C)(C)[C@@H]2[C@@H](CCO)O[C@]3(C(=O)N(Cc4cccc(N5CCCCC5=O)c4)c4ccccc43)[C@H]2C)cc1`, the inhibition was 3.33% (inactive).

For the compound `COc1ccc([Si](C)(C)[C@@H]2[C@@H](CCO)O[C@]3(C(=O)N(Cc4ccccc4)c4ccc(N5CCC5=O)cc43)[C@H]2C)cc1`, the inhibition is 101% (active).

Consider `O=C(CC1CC1)N1[C@@H]2CN(S(=O)(=O)c3ccccc3F)c3ccccc3[C@@H]2[C@@H]1CO`, for which the inhibition was -3.48% (inactive).

As to `O=C(C1=C[C@@H](c2ccccc2)C[C@@H](OCCCCO)O1)N1CCN(Cc2ccccc2)CC1`, the inhibition is 2.95% (inactive).

For `COc1cc(C(=O)CCc2ccc3c(c2)OCO3)cc(OC)c1OC`, the inhibition was -6.52% (inactive).

Take `COc1cc(C2CC(=O)Oc3cc(OC)c(OC)c(OC)c32)cc(OC)c1OC` (stereo unspecified): the inhibition is -2.9% (inactive).

As to `COc1cc(C2c3cc4c(cc3C(O)C3COC(=O)C23)OCO4)cc(OC)c1OC` (stereo unspecified), the inhibition is 77.3% (active).

Regarding `Cc1ccccc1S(=O)(=O)N1[C@@H]2CNC[C@H]1C2c1ccc(-c2cccnc2)cc1` (stereo partly specified), the inhibition was 19.3% (inactive).

Regarding `CN(c1ccc2nc3ccccc3c(=O)n2n1)C1CCCCC1`, the inhibition was 86% (active).

`CC(C)C(C)NC(=O)COc1nc2ccccc2nc1N(C)C1CCCCC1` (stereo unspecified): the inhibition was 0.996% (inactive).

Turning to `CC(C)c1cc(C(=O)NC2CCCCCC2)c2ccccc2n1`, the inhibition was -9.13% (inactive).

In the case of `Cc1ccc(S(=O)(=O)N(C)C[C@@H]2OCCCC[C@@H](C)Oc3ccc(NS(=O)(=O)c4ccc(F)cc4)cc3C(=O)N([C@H](C)CO)C[C@H]2C)cc1`, the inhibition is 65.5% (active).

As to `S=c1[nH]nc(-c2cccs2)n1/N=C/c1cn(-c2ccccc2)nc1-c1ccc(Cl)cc1`, the inhibition is 3.55% (inactive).

As to `CCCCC(=O)NC(c1ccc(OC)c(OC)c1)c1ccc2cccnc2c1O` (stereo unspecified), the inhibition is 78.7% (active).

`O=C(Nc1cccc([N+](=O)[O-])c1)N1CCc2ccccc2C1`: the inhibition is -115% (inactive).

As to `C[C@@H]1CN([C@H](C)CO)C(=O)Cc2cc(NS(C)(=O)=O)ccc2O[C@H]1CN(C)S(=O)(=O)c1ccccc1`, the inhibition was -11.5% (inactive).
